Test systems include NCI-H23 lung; NCI-H226 lung; NCI-H322M lung; HOP-62 NSCLC; NCI-H460 lung; HOP-92 NSCLC; NCI-H522 lung; A549/ATCC NSCLC; 786-0 renal; COLO 205 colon; DU-145 prostate; K-562 leukemia; MALME-3M melanoma; MDA-MB-231 breast; RXF 393 renal; SF-268 CNS; SF-295 CNS; SF-539 CNS; UACC-257 melanoma; M14 melanoma.
Assay in all cases: NCI-60 one-dose screen, 48 h (100 = growth as untreated, 0 = no growth, -100 = all killed)
Details in all cases: 10 µM unless noted

This is part of a sample that, as a whole, favours compounds with a hit. Of some 83,000 tested, about 20% had one in any assay.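 Compound tested at a single concentration for 48 hours in 96-well plates; a percent growth value below 10 was scored as active.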 Values without a mark were called inactive. The source made the active and inactive calls.

For `C[n+]1c(/C=C/c2ccc(N(CCCl)CCCl)cc2)sc2ccccc21`, the growth in the assay with NCI-H23 lung was 44.9%; with NCI-H226 lung, 73.7%; in the assay on NCI-H322M lung, 95%; with HOP-62 NSCLC, 52.2%; in the assay on NCI-H460 lung, 20.7%; with HOP-92 NSCLC, 61.9%. Moreover, the growth in the assay with NCI-H522 lung was 16.4%; with A549/ATCC NSCLC, 40.2%; in the assay on 786-0 renal, 50.3%; in the assay with COLO 205 colon, 32.2%; in the assay on DU-145 prostate it was 45.2%; with K-562 leukemia it was 15.3%. Besides, the growth is 54% in the assay with MALME-3M melanoma; 80.8% with MDA-MB-231 breast; 85.6% with RXF 393 renal; 57.7% with SF-268 CNS; 55.7% in the assay with SF-295 CNS; 45.4% in the assay on SF-539 CNS. The growth in the assay on UACC-257 melanoma and in the assay with M14 melanoma was 64.7% in each case.
For `COC(=O)[C@H](Cc1ccccc1)NNC(=O)c1csc([C@@H](C[C@H](C(C)C)N(C)C(=O)[C@@H](NC(=O)[C@H]2CCCCN2C)C2CC2)OC(C)=O)n1`, the growth in the assay with NCI-H23 lung is 29.2%; with NCI-H226 lung, 36.5%; in the assay with NCI-H322M lung, 46.7%; with HOP-62 NSCLC, 8.12% (active); in the assay with NCI-H460 lung, 3.02% (active); in the assay on HOP-92 NSCLC, 3.84% (active). Also, the growth in the assay on NCI-H522 lung is -19.2% (active); with A549/ATCC NSCLC, 15.3%; with 786-0 renal, 11.9%; with COLO 205 colon, -60.3% (active); in the assay with DU-145 prostate, 6.55% (active); in the assay with K-562 leukemia, 1.75% (active). In addition, the growth with MALME-3M melanoma was 71%; with MDA-MB-231 breast it was 3.27% (active); in the assay with RXF 393 renal, 76.4%; in the assay with SF-268 CNS it was 22.5%; in the assay with SF-295 CNS, -5.26% (active); with SF-539 CNS, -15.4% (active). Besides, the growth in the assay with UACC-257 melanoma is 58%; with M14 melanoma, 2.43% (active).
Consider `C[C@]12CCc3sc(-c4cccc(F)c4)nc3C1=CC[C@@H]1[C@@H]2CC[C@]2(C)C(=O)CC[C@@H]12`, for which the growth with NCI-H23 lung is 62.7%; with NCI-H226 lung, 65.8%; in the assay on NCI-H322M lung, 69.3%; with HOP-62 NSCLC, 50.5%; in the assay with NCI-H460 lung, 53.9%; in the assay on HOP-92 NSCLC, 74.3%. In addition, the growth is -36.5% (active) with NCI-H522 lung; 55% in the assay on A549/ATCC NSCLC; -10.1% (active) in the assay with 786-0 renal; 44.5% in the assay on COLO 205 colon; 22.9% with DU-145 prostate; 7.01% (active) with K-562 leukemia. Besides, the growth is 37.6% in the assay with MALME-3M melanoma; 62% with MDA-MB-231 breast; -22.5% (active) in the assay with RXF 393 renal; 52.4% in the assay on SF-268 CNS; -18.9% (active) in the assay on SF-295 CNS; -33.4% (active) in the assay on SF-539 CNS. Besides, the growth in the assay on UACC-257 melanoma was 77.4%; in the assay on M14 melanoma, 57.4%.
On to `COc1ccc(C2=CC(c3ccc(OC)c(OC)c3)c3c(c4ccccc4oc3=O)O2)cc1OC` (stereo not given), for which the growth was 63.4% with NCI-H23 lung; 89.5% in the assay on NCI-H226 lung; 35.8% in the assay with NCI-H322M lung; 49% in the assay with HOP-62 NSCLC; 9.23% (active) in the assay with NCI-H460 lung; -12.5% (active) in the assay on HOP-92 NSCLC. The growth in the assay with NCI-H522 lung was -43.7% (active); in the assay with A549/ATCC NSCLC, 39.4%; with 786-0 renal, 25.7%; in the assay on COLO 205 colon, 9.01% (active); in the assay on DU-145 prostate it was 9.25% (active); in the assay on K-562 leukemia it was 1.17% (active). Besides, the growth in the assay with MALME-3M melanoma was 75.3%; in the assay with MDA-MB-231 breast it was 27.8%; with RXF 393 renal, 33.2%; in the assay with SF-268 CNS, 38.7%; in the assay with SF-295 CNS, -54.4% (active); in the assay on SF-539 CNS, -17.8% (active). The growth in the assay on UACC-257 melanoma was 66.9%; with M14 melanoma it was 12.9%.
Turning to `COc1ccc(Nc2ccnc3cc(Cl)ccc23)cc1CN(CCCl)CCCl`, the growth with NCI-H23 lung was -46.7% (active); in the assay on NCI-H226 lung, 22.9%; in the assay on NCI-H322M lung it was -34% (active); with HOP-62 NSCLC it was -38.8% (active); in the assay on NCI-H460 lung, -18.2% (active); in the assay with HOP-92 NSCLC it was -39% (active). Besides, the growth in the assay with NCI-H522 lung is -47.6% (active); in the assay with A549/ATCC NSCLC, 1.03% (active); with 786-0 renal, -53.3% (active); with COLO 205 colon, -37.1% (active); in the assay on DU-145 prostate, -26.4% (active); in the assay with K-562 leukemia, 0.691% (active). Further, the growth was -85.3% (active) in the assay on MALME-3M melanoma; 0.96% (active) in the assay on MDA-MB-231 breast; -72.3% (active) with RXF 393 renal; -29.3% (active) in the assay on SF-268 CNS; -24.8% (active) in the assay with SF-295 CNS; -75.8% (active) in the assay on SF-539 CNS. For the same compound, the growth was -39.1% (active) in the assay on UACC-257 melanoma and -58.4% (active) with M14 melanoma.
Take `NC(N)=N/N=C\c1c[nH]c2ccc(Br)cc12`: the growth was 86.3% in the assay with NCI-H23 lung; 69.2% in the assay with NCI-H226 lung; 87.9% with NCI-H322M lung; 83.5% in the assay with HOP-62 NSCLC; 102% in the assay on NCI-H460 lung; 37.9% with HOP-92 NSCLC. Besides, the growth was 81% with NCI-H522 lung; 92.5% with A549/ATCC NSCLC; 78.6% with 786-0 renal; 84.5% in the assay with COLO 205 colon; 96.2% in the assay with DU-145 prostate; 74.6% in the assay with K-562 leukemia. Further, the growth was 76.8% in the assay with MALME-3M melanoma; 101% in the assay with MDA-MB-231 breast; 99% in the assay with RXF 393 renal; 64.6% with SF-268 CNS; 79.9% with SF-295 CNS; 84% in the assay on SF-539 CNS. Also, the values for the growth in the assay on UACC-257 melanoma and with M14 melanoma were 69.3% and 94.1%, respectively.
For `ClC1=C(Cl)C(Cl)(C2(Cl)C(Cl)=C(Cl)C(Cl)=C2Cl)C(Cl)=C1Cl`, the growth with NCI-H23 lung is -14.4% (active); in the assay on NCI-H226 lung it was -81.5% (active); in the assay on NCI-H322M lung, 98.3%; in the assay on HOP-62 NSCLC, 60.4%; with NCI-H460 lung, 67.6%; in the assay on HOP-92 NSCLC, -63.5% (active). In addition, the growth is -68.2% (active) in the assay on NCI-H522 lung; 45% in the assay with A549/ATCC NSCLC; -66.4% (active) with 786-0 renal; -68.6% (active) in the assay with COLO 205 colon; -43.1% (active) in the assay on DU-145 prostate; -24.6% (active) with K-562 leukemia. Further, the growth was -67.5% (active) in the assay on MALME-3M melanoma; -29.3% (active) in the assay with MDA-MB-231 breast; -83.2% (active) in the assay with RXF 393 renal; -46.4% (active) in the assay with SF-268 CNS; 89.6% in the assay on SF-295 CNS; -59% (active) in the assay on SF-539 CNS. For the same compound, the values for the growth in the assay with UACC-257 melanoma and in the assay on M14 melanoma were -60.4% (active) and -57.6% (active), respectively.
In the case of `Cn1cc(C2=C(c3cn(C4CCN(Cc5ccccn5)CC4)c4ccccc34)C(=O)NC2=O)c2ccccc21`, the growth is 53.6% in the assay with NCI-H23 lung; 93.5% in the assay with NCI-H226 lung; 37.2% with NCI-H322M lung; 68% in the assay with HOP-62 NSCLC; 74.9% with NCI-H460 lung; 69.8% in the assay with HOP-92 NSCLC. The growth in the assay with NCI-H522 lung is 48.8%; in the assay with A549/ATCC NSCLC, 50.8%; with 786-0 renal it was 79.7%; in the assay on COLO 205 colon, 6.03% (active); in the assay with DU-145 prostate, 70%; in the assay on K-562 leukemia it was 91.3%. Further, the growth with MALME-3M melanoma is -3.24% (active); in the assay on MDA-MB-231 breast, 79.8%; in the assay with RXF 393 renal, 90.9%; in the assay on SF-268 CNS, 82.8%; in the assay on SF-295 CNS, 97.1%; in the assay with SF-539 CNS, 89.6%. Besides, the growth was -0.885% (active) in the assay on UACC-257 melanoma and 16.5% in the assay with M14 melanoma.

Values taken from PubChem BioAssay (NCI).
